This note sets out measurements from PubChem BioAssay (NCI).

About 83,000 compounds went through this panel and 20% of them were active in at least one assay; those are over-represented in the sample as a whole.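 48-hour exposure, single concentration, 96-well plates; percent growth endpoint where 0 means no net growth. Active: below 10.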 Unmarked numbers belong to inactive results. The source made the active and inactive calls.

The assay has as its system KM12 colon. Put plainly: NCI-60 one-dose screen, 48 h (100 = growth as untreated, 0 = no growth, -100 = all killed). Conditions: 10 µM unless noted.
On to `CN(C)CCC=C1c2ccccc2C(C)(C)c2ccccc21`, for which the growth was 76.9%.

For `COc1cc(C2CC(c3cc(OC)c(OCCCOc4ccc(-n5c(/C=C/c6ccccc6)nc6ccccc6c5=O)cc4)c(OC)c3)=NO2)cc(OC)c1OC` (configuration not stated), the growth was 122%.

`CS(=O)c1cccc(-c2ccc3nc(N)n(-c4ccc(C(F)(F)F)cc4)c(=O)c3c2)c1` (configuration not stated): the growth is 98.5%.

With `CC(C)(C)C(CCc1ccc(Cl)cc1)N1CCN(C2CCCCC2)CC1` (configuration not stated), the growth is 36.8%.

On to `CNC(=O)CCN1CCN(CC/C=C2\c3ccccc3Sc3ccc(Cl)cc32)CC1`, for which the growth was 62.3%.

For `O=c1ssc(Cl)c1-c1ccccc1`, the growth was 113%.

With `O=C1CC(N2C(=O)/C(=C/C(Cl)=C\c3ccc([N+](=O)[O-])cc3)SC2=S)C(=O)N1c1ccc(O)cc1` (configuration not stated), the growth is -72.4% (active).

With `COC(=O)CCC1=C(C)C2=NC1=CC1=NC(=CC3=NC(=Cc4[nH]c(/c(=C(/C)O)c4C)=C2)C(C(C)=O)=C3C)C(C)=C1CCC(=O)OC`, the growth is 104%.

With `CC1SC(c2ccc(OCc3ccccc3)cc2)N(NC(=O)C(O)(c2ccccc2)c2ccccc2)C1=O` (configuration not stated), the growth is 34.2%.

`N#CC1=C(NC=O)Oc2c(ccc3ccccc23)C1c1ccccc1` (configuration not stated): the growth is 30.7%.

Turning to `O=C(Cc1ccc(F)c(F)c1)Nc1cc(C2(C(F)(F)F)CC2)nn1Cc1ccccc1`, the growth was 1.89% (active).

With `CCN(CC)CCN1CC(O)=C(c2nc(-c3ccc(Cl)cc3)cs2)C1=N`, the growth was 33.7%.
